Measurements from PubChem BioAssay (NCATS).
Inconclusive results are not listed. Values without a mark were called inactive. The source made the active and inactive calls. Calls follow the shape of the dose curve; as a rule, active = well fitted curve in the direction sought with a large enough effect; inconclusive = small, poorly fitted or top-dose-only effect, or another doubt; inactive = no such curve, though single readings can be large; an effect the other way counts as inactive or inconclusive. *1 amine or outer side, *2 acyl side, *3 side chain or, on linkers, in order; H or OH if unused. Where a SMILES comes first, the peptide text is derived from it. Bridges are numbered along the chain shown (N, C = ends). [ ]: non-standard residue; d: D form. The star is where a group is joined. ξ: configuration not given here. X10 = NC1=NCCC(C(N[*:1])C(=O)[*:2])N1; ΔAla(3-NHCONH2) = NC(=O)NC=C(N)C(=O)O; ξβ3hOrn = NCCCC(N)CC(=O)*; Dap = NC[CH](N)C(=O)O

These compounds were tested on Zika virus NS2B-NS3 protease (assay: Primary screen GU AMC qHTS for Zika virus inhibitors (AID 1347154; also: nearly all actives have a fitted effect of over 70% in size; also: potency is read from the fitted curve at half-maximal effect;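 as to activity change, negative = inhibition: 0% = no-inhibitor control and -100% = no-enzyme control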)). Settings: Zika NS2B-NS3 unlinked protease, AMC fluorogenic substrate; series mostly up to 54.1 µM; activity change, negative = inhibition: at the top concentration.
Procedure, shortened: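 Fluorogenic AMC-substrate cleavage by noncovalent NS2B-NS3 protease complex (25 nM, pH 8.0 Tris buffer with Tween 20) followed for 15 minutes at room temperature (~20% conversion). Percent inhibition from ex340/em450 signal change, fitted by 4-parameter Hill equation.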

Compound | activity change, negative = inhibition | Potency
C[C@H]1NCc2cc(-c3ccc4c(=O)c(C(=O)O)cn(C5CC5)c4c3OC(F)F)ccc21 | -4.99% [at 25.8 µM] | 
COc1cc(C(=O)OC(COCCC(C)C)CN2CCOCC2)cc(OC)c1OC (stereo not drawn) | -4.8% | 
Nc1ncnc2nc[nH]c12 | -3.53% | 
Oc1ccc(CCNCCCCCCNCCc2ccccc2)cc1O | -0.304% | 
O=C(O)c1ccccc1S | -1.63% | 
C=CC[N+]1([C@H]2C[C@H]3[C@@H]4CC[C@H]5C[C@H](OC(C)=O)[C@@H](N6CCCCC6)C[C@]5(C)[C@H]4CC[C@]3(C)[C@H]2OC(=O)CC)CCCCC1 | -0.881% | 
CO[C@@H]1[C@@H](O[C@@H]2O[C@H](C)[C@@H](O[C@H]3C[C@@](C)(O)[C@@H](O)[C@H](C)O3)[C@H](N(C)C)[C@H]2O)[C@@H](CC=O)C[C@@H](C)[C@@H](O[C@@H]2CC[C@H](N(C)C)[C@@H](C)O2)/C=C/C=C/C[C@@H](C)OC(=O)C[C@H]1OC(C)=O | 1.22% | 
CCOC(=O)OCC/C(SC(=O)OCC)=C(\C)N(C=O)Cc1cnc(C)nc1N | -3.4% | 
O=C1[C@@H]2[C@H]3CC[C@H](C3)[C@@H]2C(=O)N1CCCCN1CCN(c2ncccn2)CC1 | -8.2% | 
CC(=O)O[C@@H]1C(=O)O[C@@H]2[C@H]1OC(=O)[C@@H]2OC(C)=O | -3.06% | 
CC(=O)N1CCN(c2ccc(O)cc2)CC1 | 4.83% | 
C[C@@H](O[C@H]1OCCN(Cc2n[nH]c(=O)[nH]2)[C@H]1c1ccc(F)cc1)c1cc(C(F)(F)F)cc(C(F)(F)F)c1 | -23.2% | 
CN1Cc2cc(C(=O)N3CCC(C4CCNCC4)CC3)ccc2N[C@@H](CC(=O)O)C1=O | -7.09% | 
COC(=O)C1=C(C)NC(C)=C(C(=O)OCCc2ccc(N3CCN(C(c4ccccc4)c4ccccc4)CC3)cc2)C1c1cccc([N+](=O)[O-])c1 (stereo not drawn) | -9.63% | 
CCN(CC)C(=O)C1CN2CCc3cc(OC)c(OC)cc3C2CC1OC(C)=O (stereo not drawn) | -6.89% | 
CCOC(=O)c1ccc(OCCN2C[C@H](O)[C@@H](O)[C@H](O)[C@H]2CO)cc1 | 3.38% | 
Oc1ccccc1 | 0.454% | 
NCCCC(N)CC(=O)NCC1NC(=O)C(CO)NC(=O)C(N)CNC(=O)C(C2CCN=C(N)N2)NC(=O)C(=CNC(N)=O)NC1=O (stereo not drawn) (H-[Dap]S[Dap](ξβ3hOrn)[ΔAla(3-NHCONH2)][X10]; lactam 1-C; configuration not given here) | -2.82% [at 0.59 µM] | 
CCOC(=O)c1ccc(NC(=O)CN2CCCCC2)cc1 | -0.422% | 

Compound | activity change, negative = inhibition | Potency
CC(=O)N[C@@H](CCC(N)=O)C(=O)O | -2.96% | 
CN1Cc2cc(C(=O)N3CCC(C4CCNCC4)CC3)ccc2NC(CC(=O)O)C1=O (stereo not drawn) | -7.03% | 
CCC(C(=O)OCCN1CCOC(c2ccccc2)C1C)c1ccccc1 (stereo not drawn) | -7.61% | 
CC(=O)Oc1ccc(C2(c3ccc(OC(C)=O)cc3)Oc3ccccc3NC2=O)cc1 | -12.9% | 
Nc1c2ccccc2nc2ccccc12 |  | 35.5 µM (active)
[O-][n+]1cccc(/C(Cl)=N/OC[C@@H](O)CN2CCCCC2)c1 | -3.44% | 
Cc1ccccc1N1CCN(CCc2nnc3n2CCCC3)CC1 | -1.11% | 
CCCCCCCCCCCCCC[N+](C)(C)C | -13.2% | 
O=C(O)CCCC[C@@H]1SC[C@@H]2NC(=O)N[C@@H]21 | -2.63% | 
N#CSCC(=O)O | 3.82% | 
CC1c2ccccc2CN1NC(=O)c1ccc(Cl)c(S(N)(=O)=O)c1 (stereo not drawn) | -1.51% | 
C[N+]1(C)CCC(OC(=O)C(O)(c2ccccc2)C2CCCC2)C1 (stereo not drawn) | 3.41% | 
CCN1CCN(c2cc(-c3ccc(F)cc3)c3c(n2)CCCCCC3)CC1 | -2.47% [at 25.8 µM] | 
Cc1ccc(O)cc1 | -1.03% | 
CC(=O)[C@H]1CC[C@H]2[C@@H]3C=CC4=CC(=O)CC[C@@]4(C)[C@@H]3CC[C@]12C | 0.0062% | 
COc1ccc2c(c1)c(CC(=O)OC/C=C(\C)CC/C=C(\C)CCC=C(C)C)c(C)n2C(=O)c1ccc(Cl)cc1 | -12.3% | 
CCCCCCCC(=O)[O-].CCCCCCCC(=O)[O-].[Zn+2] | -10.5% | 
O=C(c1ccccc1)c1ccccc1 | 3.54% | 
CC(=O)N(CC(=O)N(C)C)c1ccccc1 | 0.227% | 

What follows are compounds tested on Zika virus NS2B-NS3 protease (unlinked complex) (assay: Primary screen GU Rhodamine qHTS for Zika virus inhibitors: Unlinked NS2B-NS3 protease assay (AID 1347159; also: % is scaled to controls: 0 for no effect and ±100 for the full control effect; nearly all actives have a fitted effect of over 60% in size)). Settings: Recombinant ZIKV NS2B-NS3 protease, Rhodamine110 substrate fluorescence; series mostly up to 107 µM; activity change, negative = inhibition: at the top concentration.
Procedure, shortened: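 Enzyme 25 nM in Tris-HCl pH 8.0 + 0.01% Tween 20; compounds up to 114 microM, 15 min RT dark; + Rhod110 substrate 1.5 microM; read t0 and 15 min; delta fluorescence → % inhibition → 4-parameter Hill fit.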

Compound | activity change, negative = inhibition
COc1cc(C(=O)OC(COCCC(C)C)CN2CCOCC2)cc(OC)c1OC (stereo not drawn) | 6.77%
C=CC[N+]1([C@H]2C[C@H]3[C@@H]4CC[C@H]5C[C@H](OC(C)=O)[C@@H](N6CCCCC6)C[C@]5(C)[C@H]4CC[C@]3(C)[C@H]2OC(=O)CC)CCCCC1 | -3.77%
O=C1[C@@H]2[C@H]3CC[C@H](C3)[C@@H]2C(=O)N1CCCCN1CCN(c2ncccn2)CC1 | -6.08%
CC(=O)O[C@@H]1C(=O)O[C@@H]2[C@H]1OC(=O)[C@@H]2OC(C)=O | -4.79%
CCOC(=O)c1ccc(OCCN2C[C@H](O)[C@@H](O)[C@H](O)[C@H]2CO)cc1 | 0%
CCOC(=O)c1ccc(NC(=O)CN2CCCCC2)cc1 | 8.94%
CC(=O)Oc1ccc(C2(c3ccc(OC(C)=O)cc3)Oc3ccccc3NC2=O)cc1 | 0%
CC1c2ccccc2CN1NC(=O)c1ccc(Cl)c(S(N)(=O)=O)c1 (stereo not drawn) | 0%
CCN1CCN(c2cc(-c3ccc(F)cc3)c3c(n2)CCCCCC3)CC1 | 0%
CC(=O)[C@H]1CC[C@H]2[C@@H]3C=CC4=CC(=O)CC[C@@]4(C)[C@@H]3CC[C@]12C | -16.4%
